Cardio protect: myocardial damage modulation in H9c2 cells; H9c2 cardiomyocytes, H2O2 injury protection, ATPLite, 2 h; protection from H2O2 cell death, % at 20 µM; hit rate 0.63% among 360,000;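 active = compounds giving at least 50% protection of heart cells from peroxide-induced death in the single-dose screen, raw or plate-pattern-corrected value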;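 also: 0% = DMSO wells with peroxide and 100% = DMSO wells without peroxide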
PLCb3 inh: blocks human PLC-beta3 enzyme activity | inhibition, % at 12.2 µM | hit rate 0.18% among 370,000 | Q01970 | Purified PLC-beta3, fluorogenic substrate, fluorescence;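 also: 0% = median of compound wells on plate and 100% = full blocker control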
PLC-gamma1 inh: inhibitors of human phospholipase C gamma1 | P19174 | inhibition, % at 12.2 µM | hit rate 0.84% among 370,000 | purified PLC-gamma1, fluorogenic substrate, fluorescence; in the data active = inhibition above about 9.5%
Target sequence (P19174 whole entry, looked up): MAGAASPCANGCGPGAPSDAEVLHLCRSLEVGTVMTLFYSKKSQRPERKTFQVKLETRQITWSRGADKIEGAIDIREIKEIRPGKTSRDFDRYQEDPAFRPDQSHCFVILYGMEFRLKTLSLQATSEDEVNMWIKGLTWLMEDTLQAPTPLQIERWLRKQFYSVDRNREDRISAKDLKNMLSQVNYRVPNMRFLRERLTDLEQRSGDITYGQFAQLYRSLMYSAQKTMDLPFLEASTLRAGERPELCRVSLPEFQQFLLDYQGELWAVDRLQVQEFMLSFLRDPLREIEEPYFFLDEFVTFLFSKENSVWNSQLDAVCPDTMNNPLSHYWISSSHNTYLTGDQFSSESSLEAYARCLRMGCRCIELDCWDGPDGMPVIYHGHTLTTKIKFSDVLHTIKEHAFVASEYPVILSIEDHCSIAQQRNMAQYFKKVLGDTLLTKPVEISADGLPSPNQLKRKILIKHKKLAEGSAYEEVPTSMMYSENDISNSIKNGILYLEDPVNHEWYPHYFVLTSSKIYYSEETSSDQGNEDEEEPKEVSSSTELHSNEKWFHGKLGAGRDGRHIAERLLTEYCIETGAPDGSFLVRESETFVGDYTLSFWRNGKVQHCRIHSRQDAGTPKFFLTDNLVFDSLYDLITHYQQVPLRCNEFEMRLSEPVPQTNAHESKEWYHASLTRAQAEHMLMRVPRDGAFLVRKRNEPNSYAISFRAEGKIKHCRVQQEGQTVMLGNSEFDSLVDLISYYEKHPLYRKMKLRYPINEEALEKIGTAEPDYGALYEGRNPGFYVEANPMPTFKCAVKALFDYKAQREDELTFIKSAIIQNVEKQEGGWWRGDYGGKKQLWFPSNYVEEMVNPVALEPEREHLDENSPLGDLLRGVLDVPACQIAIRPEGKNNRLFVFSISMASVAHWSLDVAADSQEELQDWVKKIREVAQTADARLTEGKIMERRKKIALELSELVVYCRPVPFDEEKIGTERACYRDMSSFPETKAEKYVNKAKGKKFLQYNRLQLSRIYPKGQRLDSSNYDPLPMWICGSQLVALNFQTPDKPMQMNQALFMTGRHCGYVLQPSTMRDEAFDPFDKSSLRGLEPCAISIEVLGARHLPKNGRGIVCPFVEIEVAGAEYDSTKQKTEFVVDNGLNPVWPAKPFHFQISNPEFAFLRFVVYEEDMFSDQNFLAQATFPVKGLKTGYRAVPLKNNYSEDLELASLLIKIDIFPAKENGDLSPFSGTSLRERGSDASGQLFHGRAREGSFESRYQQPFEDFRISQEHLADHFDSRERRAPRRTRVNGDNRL
FAS-TE inh: blocks the thioesterase domain of human fatty acid synthase; inhibition, % at 15 µM; hit rate 0.67% among 360,000; recombinant FAS-TE, OMFH fluorogenic substrate, fluorescence endpoint; P49327; AID 602261;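 active = compounds whose normalised, plate-corrected inhibition of enzyme fluorescence in the single-dose primary screen is 50% or more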;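 also: 0% = DMSO with enzyme and 100% = substrate without enzyme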
PLCg1 ctr: PLC-gamma1 inhibition, counter-screen for PLC-beta3 hits | shares compounds with PLC-gamma1 inh | purified PLC-gamma1, fluorogenic substrate, fluorescence | inhibition, % at 12.3 µM | hit rate 3.1% among 3,300 | AID 743258; in the data active = inhibition above about 9.5%
PLCb3 confirm: confirmation of human PLC-beta3 inhibitors | shares compounds with PLC-gamma1 inh | purified PLC-beta3, fluorogenic substrate fluorescence | inhibition, % at 12.3 µM | hit rate 1% among 3,300 | AID 743261
* = called active by the depositor; nt = not tested or not shown. The list is not random: actives were taken first. Their share in the collection is about 2.2%. Rule as the data show it, unless noted: active = inhibition above about 11%; inactive = the rest.

SMILES	Cardio protect	PLCb3 inh	PLC-gamma1 inh	FAS-TE inh	PLCg1 ctr	PLCb3 confirm
CCOc1ccc(Cl)cc1-c1cc(C(=O)Nc2ccc(OC)cc2OC)[nH]n1	-3.7	1.7	1.6	26.3	nt	nt
S=C(Nc1ccccc1Cl)N1CCC(c2ccccc2)C1 (stereo unspecified)	-10.6	-0.5	10.4*	-0.9	-1.7	1.7
CCOC(=O)[C@H]1[C@H]2COc3ccc(C)cc3[C@@H]2N2C(=O)c3ccc(Cl)cc3NC(=O)[C@@]12C	12.8	0.7	-0.3	17.4	nt	nt
COC(=O)c1ccc(/C=N/N2CCN(Cc3ccccc3Cl)CC2)cc1	-7.4	-3.2	-0.6	21.9	nt	nt
CCOCc1nnc(NC(=O)c2cc(C(=O)OC)cc([N+](=O)[O-])c2)s1	-0.1	3.2	2.0	10.6	nt	nt
CC(=O)Nc1cccc(-c2nnc3n2CC(C)S3)c1 (stereo unspecified)	0.8	5.0	14.6*	-7.0	-6.4	-1.9
CCOC(=O)N1CCC(Nc2nc3ccccc3n3cnnc23)CC1	9.7	11.0*	7.4	-2.9	-5.4	-4.2
Nc1ncnc2c1ncn2[C@@H]1O[C@H](COP(=O)(O)O)[C@@H](O)[C@H]1O	41.1	-0.6	39.0*	3.6	47.8*	-0.7
COc1ccc(C(=O)Nc2ccc(Cl)cc2F)cc1S(=O)(=O)N1CCCC1	-1.4	-4.5	1.2	3.6	nt	nt
Cc1ccc(Oc2ccc(/C=N/O)cn2)cc1	-10.6	0.8	14.1*	-6.7	-2.0	1.9
COc1ccc(C(=O)C2(C(=O)NCc3ccccc3)CC(c3ccccc3C(F)(F)F)=NO2)cc1 (stereo unspecified)	nt	-0.5	-2.6	nt	nt	nt
COc1ccc(Cc2c(C3CCCCC3)nc3ccc(C)cn23)c(C)c1	nt	-8.4	-7.0	nt	nt	nt
COC(=O)[C@]12C[C@H](CC(=O)N3CCN(C(=O)C4CC4)CC3)C(=O)N(Cc3ccc4c(c3)OCO4)C1=C[C@H](COCc1ccccc1)O[C@@H]2C	nt	-0.3	0.4	nt	nt	nt
CC(C)CC(=O)NC(=S)Nc1nc(-c2cccc3ccccc23)cs1	-17.5	6.2	16.1*	21.5	-2.4	-4.9
CCOC(=O)C(C)C1(O)c2ccccc2-c2ncccc21 (stereo unspecified)	3.9	-21.6	11.8*	-5.6	-4.5	-1.7
CC(C)(C)OC(=O)N1CCC2CCN(S(=O)(=O)c3ccccc3)CC21 (stereo unspecified)	nt	1.1	2.1	nt	nt	nt
CC1=C(C(=O)N(C(C)C)C(C)C)CC(CC(=O)NCCc2ccccn2)C(=O)N1CCCN1CCCC1=O (stereo unspecified)	7.4	-4.7	1.8	-8.1	nt	nt
CC(C)(C)N1Cc2nnn(Cc3ccccc3)c2-c2cc(N3CCCCC3)ccc2S1(=O)=O	nt	-15.3	-15.0	nt	nt	nt
CCCCN(C(=O)C1=NN(c2ccccc2)C(=O)CC1)c1c(N)n(CCC)c(=O)[nH]c1=O	10.1	-1.8	5.5	-6.5	nt	nt
COc1ccc(C(=O)OCC(=O)NC2CC2)cc1S(=O)(=O)N1CCOCC1	6.5	6.2	9.6*	-2.2	-4.9	-0.3
O=C(NCC(=O)N(c1cccnc1)C(C(=O)NC1CCCCC1)c1ccccc1F)c1ccco1 (stereo unspecified)	-1.3	5.4	10.9*	-6.3	2.3	1.3
C/C(=C1/SC(N2CCOCC2)=NC1=O)c1ccc(Cl)cc1	-0.2	2.9	1.6	-1.6	nt	nt
CC1CCC(NC(=O)c2[nH]c(C(F)(F)F)nc2-c2ccccc2)CC1 (stereo unspecified)	1.5	-0.1	1.5	-7.6	nt	nt
O=C(N[C@@H](Cc1ccccc1)C(=O)NC1CC1)c1ccc(Cl)cc1	-2.4	-3.1	10.5*	-2.7	0.5	1.2
CCOc1ccc(NC(=O)CN(C)C(=O)CCc2nc3ccccc3c(=O)[nH]2)cc1OCC	49.9	-3.7	6.7	-7.4	nt	nt
SMILES	Cardio protect	PLCb3 inh	PLC-gamma1 inh	FAS-TE inh	PLCg1 ctr	PLCb3 confirm
COc1ccc(NC(=O)Cn2nnc(C(=O)Nc3ccc(F)c(Cl)c3)c2N)cc1OC	-2.2	-3.0	0.1	-0.2	nt	nt
Cc1cccc(N(C(=O)c2snc(C(N)=O)c2N)C(C(=O)NCC2CCCO2)c2ccc(N(C)C)cc2)c1C (stereo unspecified)	13.5	-8.0	-3.8	-10.6	nt	nt
CCC(C)[C@H]1CNCCN1CC1(c2ccccc2)CC1 (stereo partly specified)	-6.8	13.8*	7.7	-8.1	-3.9	-6.0
O=C(CN1C(=O)c2ccccc2S1(=O)=O)N1CCN(c2ccc(F)cc2)CC1	4.3	7.3	11.3*	-11.5	-4.8	-2.5
O=C(Cc1ccc(Cl)cc1)NC1CCCN(Cc2ccccc2F)C1 (stereo unspecified)	-3.8	-2.3	11.8*	3.3	-3.3	2.1
O=C(CNC(=O)C1CCCCC1)Nc1cc(Cl)ccc1Cl	5.7	7.9	11.4*	-6.1	-1.9	2.8
Cc1ccc(C)c(OCC(O)CN2CCC(C)CC2)c1C (stereo unspecified)	-2.4	2.4	10.8*	-6.8	-4.5	-5.3
O=C(Cc1cccs1)N1CCC(c2nc3c(nnn3Cc3ccccc3Cl)c(=O)[nH]2)CC1	8.4	16.8*	17.8*	4.0	11.0*	15.7*
Clc1ccc(C[n+]2cc(-c3ccccc3)n3c2CCCCC3)c(Cl)c1	-25.3	-2.1	-0.2	1.2	nt	nt
CC1CN(c2ccc([N+](=O)[O-])c(NCCOc3ccccc3)c2)CCN1 (stereo unspecified)	-2.7	11.2*	7.7	6.8	-0.2	1.0
Cc1ccc(OCCCC(=O)NNC(=O)c2ccncc2)cc1	4.6	-4.1	1.5	-3.6	nt	nt
CC(=O)c1sc(-c2ccccc2Cl)nc1C	-3.1	-3.0	1.4	-3.2	nt	nt
O=C(NCC1CCCCC1)c1cc([N+](=O)[O-])ccc1N1CCOCC1	9.7	-6.4	0.2	36.9	nt	nt
C[C@@]12C(=O)N(c3cccc(F)c3)C(=O)N1[C@@H]1c3ccccc3OC[C@@H]1[C@H]2c1ccccc1	15.2	5.8	10.0*	28.3	3.9	3.6
Cc1ccc(-c2nnn(CC(=O)Nc3ccccc3N3CCOCC3)n2)cc1	-6.5	4.9	10.5*	12.1	-2.4	1.2
CC(C)COC(=O)Nc1ccc(C(=O)O)cc1	4.2	13.1*	3.5	-5.0	3.9	4.8
COC(=O)/C=C(\C)NC(=O)c1ccccc1Cl	-7.5	10.9*	7.7	9.2	-6.3	-2.3
Cc1ccccc1C(=O)NC(C)c1ccc2c(c1)CCCC2 (stereo unspecified)	-1.8	13.1*	10.3*	-1.2	1.8	6.9
O=c1[nH]c(C2CCN(S(=O)(=O)c3ccccc3)CC2)nc2c1nnn2Cc1ccc2c(c1)OCCO2	-5.3	-3.2	10.0*	-0.3	-3.3	-1.4
O=C(CN1C(=O)CCSc2ccc(S(=O)(=O)N3CCOCC3)cc21)Nc1cccc(F)c1	3.6	-112.5	7.6	0.0	nt	nt
CCc1ccccc1NC(=O)CC1SCCNC1=O (stereo unspecified)	1.2	2.9	11.0*	-3.7	-6.6	-0.5
COc1ccc(CCNC(=O)c2cccc(Br)c2)cc1OC	-4.2	1.7	10.8*	-3.8	-3.5	-0.2
Cc1cccc(S(=O)(=O)N2CCCc3ccccc32)c1	-8.8	-6.5	9.6*	13.1	-1.9	3.8
CCCCCCN1CCN(C2CN(Cc3cn(Cc4ccc(C)cc4)nn3)S(=O)(=O)C2)CC1 (stereo unspecified)	nt	7.5	14.5*	11.2	-11.1	-3.5
O=C(NC1CCCCN(Cc2ccc(Cl)cc2)C1=O)c1cccc(C(F)(F)F)c1 (stereo unspecified)	nt	-2.6	-2.1	nt	nt	nt

Screens from PubChem BioAssay.
